An excerpt weighted towards active compounds, which were near 1.6% of everything screened.
MOR-DOR ag – OPRM1-OPRD1 heterodimerization agonism | P35372+P41143 | cells, luminescence | activation, % at 9.3 µM | 340,000 compounds, 0.3% hits | AID 504326; in the data active = activation above about 18%;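 note: 0% = vehicle-treated cells and 100% = reference agonist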
MOR-DOR inv ag – inverse agonists of human mu-delta opioid receptor heterodimerization | AID 504357 | inhibition, % at 9.3 µM | 340,000 compounds, 0.21% hits | cell-based MOR-DOR heterodimer luminescence, inverse agonism | P35372+P41143; in the data active = inhibition above about 22%, passing the limit was not always enough;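 note: 0% = cells with DMSO and 100% = wells without cells with DMSO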
HTR5A inv ag – inverse agonist of human HTR5A in OPRM1-OPRD1 counter-screen. P47898. HTR5A cell line, luminescence, inverse agonism. inhibition, % at 9.3 µM. 340,000 compounds, 0.083% hits; in the data active = inhibition mostly above about 23%, no sharp cut-off; inactive = mostly below about 18%;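 note: 0% = cells with DMSO and 100% = no-cell wells with DMSO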
Target sequence (P47898 whole entry, looked up): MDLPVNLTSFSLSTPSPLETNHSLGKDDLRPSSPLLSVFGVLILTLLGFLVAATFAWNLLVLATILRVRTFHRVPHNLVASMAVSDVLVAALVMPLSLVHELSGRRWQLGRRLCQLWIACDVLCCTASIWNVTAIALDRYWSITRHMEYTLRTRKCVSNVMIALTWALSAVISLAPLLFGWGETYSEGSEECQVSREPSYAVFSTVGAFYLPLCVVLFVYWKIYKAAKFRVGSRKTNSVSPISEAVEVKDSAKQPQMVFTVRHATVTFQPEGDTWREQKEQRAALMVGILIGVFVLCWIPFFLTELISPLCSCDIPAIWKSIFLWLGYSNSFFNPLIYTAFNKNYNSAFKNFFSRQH
PolyA inhibitor – yeast polyadenylation inhibition | 300,000 compounds, 0.02% hits | S. cerevisiae SKY197-pL101 polyadenylation reporter, beta-gal luminescence; efflux-impaired pdr1/pdr3 knockout yeast; score 100 = 6 SD above DMSO | activity score, % at 12 µM;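 active = lowest replicate activity score at least 50, where 100 means six control SD above control mean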;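 note: yeast exposed to compound for 9 h at 30 °C; higher score means more reporter readthrough which indicates perturbed polyadenylation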
NALP1 inh – blocks the NALP1 inflammasome reconstituted in yeast; 280,000 compounds, 0.61% hits; inhibition, % at 10 µM; S. cerevisiae NALP1/ASC/caspase-1 growth, X-gal OD620, 72 h; in the data active = inhibition mostly above about 24%, no sharp cut-off; inactive = mostly below about 32%
HTR5A ag – counter-screen for OPRM1-OPRD1 agonists: human HTR5A agonism | P47898 | HTR5A agonist assay, luminescence, cell-based | activation, % at 9.3 µM | 340,000 compounds, 0.61% hits | AID 504692; in the data active = activation mostly above about 9.5%, no sharp cut-off; inactive = mostly below about 7.6%;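 note: 0% = cells with vehicle only and 100% = reference agonist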
* marks the source's active call; other numbers are inactive results; · = not tested or not shown.

SMILES	MOR-DOR ag	MOR-DOR inv ag	HTR5A inv ag	PolyA inhibitor	NALP1 inh	HTR5A ag
Cn1c(CNC(=O)c2ccccc2F)nnc1SCC(=O)N1CCN(c2ccccc2)CC1	2	-8	-6	24	9	12*
O=C(CN1CCN(Cc2cccc3ccccc23)CC1)NCCc1ccccc1	2	-20	-8	-10	27*	3
Cc1cc(N2C(=O)c3ccc(C(=O)Nc4ccc(CC(=O)O)cc4)cc3C2=O)no1	-2	11	-1	-7	21	-2
O=C(CC1C(=O)NCCN1Cc1c(F)cccc1Cl)NCCCOc1cccnc1 (stereo unspecified)	-4	19	-18	-7	21	2
O=C(c1ccccc1)c1ccc(OCC(O)CN2CCN(Cc3ccccc3)CC2)cc1 (stereo unspecified)	2	-10	-6	-8	29	2
C[C@H](NC(=O)c1ccccc1Cl)C(=O)OC(C(=O)Nc1cc(C(F)(F)F)ccc1Cl)c1ccccc1 (stereo partly specified)	5	-27	-29	-4	35*	8
COc1ccc2c(c1)c1nnc(SC)nc1n2C	-2	15	-2	96*	0	1
Nc1nc(Br)c2ccccc2c1-c1ccccc1	5	-27	-12	-36	20	4
COC(=O)C1=C(C)N(Cc2ccccc2)C(=NCc2ccccc2)N[C@H]1c1cccc(C(F)(F)F)c1	15	-83	-76	·	·	13*
COc1ccc(OC)c(N(CC(=O)N2CCCC2)S(=O)(=O)c2ccccc2)c1	-3	16	-31	1	10	12
COC(=O)C1(C(C[N+](=O)[O-])c2ccc(C)cc2)C(=O)NCC1c1ccco1 (stereo unspecified)	·	·	·	1	46*	·
C=C(C)C1CC=C(CN2CC(C)OC(C)C2)CC1 (stereo unspecified)	5	-29	9	-12	41*	-3
CCCNS(=O)(=O)c1ccc(OCC(=O)Nc2ccc3c(c2)OCCO3)c(C)c1	2	-11	3	13	·	9.6*
CN(CC(=O)NCc1ccccc1)S(=O)(=O)c1cnc[nH]1	1	-4	3	18	45*	1
O=C(O)c1ccccc1SC1CC(=O)N(c2ccc3c(c2)OCO3)C1=O (stereo unspecified)	-1	5	-17	-15	13	3
CCCCCCCCCCOC(=O)Cn1c(COc2cccc(C)c2)[n+](C)c2ccccc21	7	-36	-47	-7	8	13*
CC(C)N(C(=O)CSc1nc2ccccc2n1Cc1ccccc1)C(C)C	-1	4	-23	-16	5	10.0*
Cc1ccc(CCNC(=O)CN(C)S(=O)(=O)c2cnc[nH]2)cc1	-1	7	-2	23	10	1
CCOc1cccc(-c2nnc3sc(C4CCCCC4)nn23)c1	3	-17	-4	-4	-15	0
Cc1ccccc1CN1CCN(CC(=O)NCc2ccccc2)CC1	-1	5	17	2	6	-5
Cn1c2ccccc2c(=O)c2c(=O)n(C3CCCCC3)c(-c3ccco3)nc21	-4	21	-48	-23	42	13*
Oc1c(Br)cc(Br)cc1C=Nc1cccnc1	-1	3	-12	-8	45*	3
Cc1cc(C)n2nc3ccccc3c2n1	0	1	-3	5	25*	1
COc1ccccc1-c1ccc(SCc2ccc(F)cc2)nn1	0	-2	-26	-5	4	9.5*
CC(=O)Nc1ccc2c(c1)ncn2-c1ccc(C)cc1	-2	10	14	·	12	3
SMILES	MOR-DOR ag	MOR-DOR inv ag	HTR5A inv ag	PolyA inhibitor	NALP1 inh	HTR5A ag
Nc1ccc(-c2c3ccc(=O)cc-3oc3cc(O)ccc23)c(C(=O)O)c1	-6	32*	17	·	·	-5
O=C(CN1CCN(c2ccccc2O)CC1)Nc1ccc2c(c1)OCCCO2	0	-1	-15	·	·	6
CCOC(=O)c1cc(NC(=O)N(C(C)C)C(C)C)c(C)nc1C	-4	20	-5	-1	12	1
COC(=O)C1=C(C)N(Cc2ccccc2)C(=NCc2ccc(OC)cc2)N[C@H]1c1cccc(F)c1	4	-26	-15	-5	16	6
COc1ccc(-n2nnc3c(=O)n(Cc4ccccc4C)cnc32)cc1	-2	12	-9	-14	-7	0
Cc1ccc(N2C(=O)CC(Sc3ccccc3C(=O)O)C2=O)cc1 (stereo unspecified)	-2	13	-9	0	63*	0
Cc1nc2c(c(=O)c3ccccc3n2C)c(=O)n1C1CCCCCC1	-4	18	0	1	·	7
COc1cccc(C(=O)CSc2nnnn2C2CCCCC2)c1	0	3	-3	5	6	1
C=CCNC(=S)N/N=C(\C)c1ccccn1	-7	35*	13	3	78*	-5
O=C(CNC(=O)c1ccccc1F)OC(C(=O)Nc1cc(C(F)(F)F)ccc1Cl)c1ccccc1 (stereo unspecified)	0	0	4	-24	41*	1
CN(C)CCCN(C(=O)c1cc2cc([N+](=O)[O-])ccc2s1)c1nc2cc3c(cc2s1)OCCO3	12	-68	-12	-1	·	5
O=C(CSc1nc(C2CC2)nc2ccccc12)N1c2ccccc2Sc2ccccc21	-3	12	10	-14	21	-5
CC(C)c1ccccc1NC(=S)NC1CCN(Cc2ccccc2)CC1	3	-22	5	-10	14	11*
CC1=NNC(=O)/C1=C\c1cn(-c2ccccc2)nc1-c1ccc(F)cc1	7	-34	-46	-33	8	17*
CCOC(=O)Cn1c(COc2ccccc2OC)[n+](C)c2ccccc21	·	·	·	2	·	·
O=C(c1ccccc1)c1ccc(OCCCN2CCCC2)cc1	-1	6	0	-5	33	-1
COC(=O)CN(c1cc(OC)ccc1OC)S(=O)(=O)c1ccc(OC)c(OC)c1	-2	11	-17	6	29*	9.2*
COC(=O)c1cn(NC(=O)c2cccc(N(C)C)c2)c(=O)c2ccccc12	1	-4	-5	-11	13	9.2*
CC(=O)NC(Cc1ccc(F)c(F)c1)C(=O)NC1CCN(C(=O)c2ccc(Cl)cc2)CC1 (stereo unspecified)	3	-27	-24	21	32*	8
Cc1cccc(N2C(=O)CC(Sc3ccccc3C(=O)O)C2=O)c1 (stereo unspecified)	1	-7	2	-29	78*	-1
Nc1ccc(O)c(C(=O)O)c1	·	·	·	-22	·	·
Cn1c(=O)[nH]c(=O)c2c1nc(NC1CCCC1)n2Cc1ccccc1	-2	8	-38	-1	7	10.0*

Source: PubChem
